Assay results taken from PubChem BioAssay (NCI).
The panel holds about 83,000 compounds, 20% with a hit somewhere; the sample as a whole holds those more often.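 Assay: single dose, 48 h. Readout: percent growth (0 = no net growth; negative = cell death). Active: <10.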 Unmarked numbers belong to inactive results. Active and inactive are the calls of the source.

System: NCI-H460 lung
Assay: NCI-60 one-dose screen, 48 h (100 = growth as untreated, 0 = no growth, -100 = all killed)
Conditions: 10 µM unless noted
Description: Growth inhibition of the NCI-H460 human Non-Small Cell Lung tumor cell line is measured as a screen for anti-cancer activity. Cells are grown in 96 well plates and exposed to the test compound for 48 hours. Compounds are tested at a single concentration, which is 10^-5 M for most compounds. The reported endpoint is percent growth (GI% or GIPRCNT), where numbers from 0 - 100% represent growth inhibition, and numbers from -100% - 0 represent cell death. For example, a value of 40 represents 60% growth inhibition. A value of 0 means no net growth occurred over the course of the experiment. A value of -40 indicates 40% of cells at the beginning of the experiment died by the end of the experiment. A value of -100 means all cells are dead at the end of the experiment.
NCI-60 Human Tumor Cell Lines Screen was performed using the standard one-dose NCI protocol, which is described in more detail at https://dtp.cancer.gov/discovery_development/nci-60/default.htm.
Compounds with GIPRCNT values below 10 were considered active. Activity score was based on GIPRCNT using the following formula: […]
Score is 0 for GIPRCNT values of 100 or above, 50 for GIPRCNT values of 0, and 100 for GIPRCNT values of -100.

SMILES | growth
COc1ccc(/C(=C\c2cc(OC)c(OC)c(OC)c2)C(=O)Nc2nc3ccc(Cl)cc3s2)cc1 | 117%
COC(=O)c1ccc(NC(N)=NCCC(C)(C)c2ccc(C(F)(F)F)cc2)nc1 | 31.6%
COc1cc(/C=C2\C(=O)Nc3ccc(N(C)C)cc32)cc(OC)c1OC | 6.86% (active)
C[C@]12CCc3nc(Nc4ccc(O)cc4)sc3C1=CC[C@@H]1[C@@H]2CC[C@]2(C)/C(=N/NC(N)=S)CC[C@@H]12 | -72% (active)
O=[N+]([O-])c1cccc([I+]c2ccccc2)c1 | 18.2%
Nc1cccc(S(=O)(=O)c2cccc(N)c2)c1 | 120%
COC(=O)c1cc(Cl)cc([N+](=O)[O-])c1O | 116%
NC(N)=N/N=C\c1cccc(OCc2ccccc2)c1 | 95.3%
CC(=O)[C@H]1CC[C@H]2[C@@H]3CC[C@H]4CC=CC[C@]4(C)[C@H]3CC[C@]12C | 104%
Nc1n[nH]c2ccc([C@@H]3Nc4c(F)cc5[nH]ncc5c4[C@H]4C5CCC(C5)[C@@H]34)cc12 (stereo not given in full) | 4.8% (active)
Cc1cc(C)cc(Nc2cc(C)nc3nc(C(F)(F)F)nn23)c1 | 11%
Cc1ccc(NC(=O)Cn2nncc2CN2C(=O)CSC2=O)cc1C | 105%
O=C1C2=C(C(=O)c3c(O)ccc(O)c31)N(c1ccc(N3CCOCC3)nc1)Cc1ccccc1O2 | -32.6% (active)
C=CCn1c(SCC(=O)Nc2ccc(/C(C)=N\O)cc2)nnc1-c1cc(-c2ccc(Cl)cc2)nc2ccccc12 | 17.2%
CS(=O)(=O)Nc1cc(-c2cc3ncc(C#N)c(Nc4ccc(Oc5ccccc5)c(Cl)c4)c3s2)cnc1Cl | 21.7%
C=CC[C@]1(O)CC[C@H]2[C@@H]3CCc4cc(O)ccc4[C@H]3CC[C@@]21C | 97.8%
COc1ccc(-c2nc(-c3cc(OC)cc(OC)c3)[nH]c2-c2ccc(OC)cc2)cc1 | 48%
O=C1OCC2=C1C(c1ccc(Cl)c(Cl)c1)c1cc3c(cc1N2CCO)CCC3 (stereo not given) | 5.49% (active)
CC1=C(C(=O)Nc2ccc(F)cc2)C(c2ccc(C)cc2)C2=C(CC(C)(C)CC2=O)N1 (stereo not given) | 90.8%
CNCc1cccc2c1OCCOCCOCCC(C)S(=O)(=O)c1ccc(cc1)-c1cnc(N)c(n1)C(=O)N2 (stereo not given) | 11.2%

SMILES | growth
COC(=O)C1(C)COP(=O)(NC23CC4CC(CC(C4)C2)C3)OC1 (stereo not given) | 103%
Cc1cc(O)ccc1C1=NN(c2ccc(S(N)(=O)=O)cc2)C(=O)CC1 | 12.1%
C=C(C)[C@@H]1CC[C@]2(C)[C@H](CC=C3[C@@H]4C[C@](C)(C(=O)N5CCN(C)CC5)CC[C@]4(C)CC[C@]32C)[C@@]1(C)CCC#N | 28%
C/C(CC(=O)NNc1ccc([N+](=O)[O-])cc1)=N\Nc1ccc([N+](=O)[O-])cc1 | 27.9%
O=NN(CC(=O)NNc1ccccc1)CC(=O)NNc1ccccc1 | 66.2%
CC(C)[C@H](CN)NC[C@H](C)NS(=O)(=O)c1ccc(C(C)(C)C)cc1 | 100%
CCCCCCCCCCCCCCCC1=NCC[N+]1(CCO)CCO | 3.37% (active)
COc1ccc(C2=CC(c3ccc(OC)cc3Br)N3C=CSC3=N2)cc1 (stereo not given) | 90.6%
C#CC[C@@H]1C[C@]2(C)[C@H]3CC=C4[C@H]5[C@@H](C)[C@H](C)CC[C@]5(C(=O)NCCCCCCCCN)CC[C@@]4(C)[C@]3(C)CC[C@H]2C(C)(C)[C@H]1OC(C)=O | -63.8% (active)
Cc1n(Cc2ccc3ccccc3n2)cc[n+]1Cc1ccc2ccccc2n1 | 95%
COc1ccc(-c2oc(=O)ccc2-c2cc(OC)c(OC)c(OC)c2)cc1F | 56.3%
NCCCOc1cc2ccccc2cc1C(=O)NCCCOc1cc2ccccc2cc1C(=O)Nc1ccc(Cl)cc1O | -72.3% (active)
CC(=O)OC1Oc2ccccc2-c2oc3nc(=N)n(C)c-3cc21 (stereo not given) | 112%
CN(C)c1ccc(Nc2c3ccccc3nc3ccccc23)cc1 | -26.6% (active)
CCCCN(CCCC)CCC(=O)c1ccc(OC)c2ccccc12 | 109%
Nc1ncnc2c1N=C(c1ccc(F)cc1)CC(c1sc(Cl)nc1Cl)N2 (stereo not given) | 101%
O=C(Nc1ccc(Cl)c(C(F)(F)F)c1)c1ccc(Nc2ccc(Cl)nn2)cc1 | 74%
Cc1ccc(-c2cnc3sc4ccc(Cl)cc4n23)cc1 | 104%
COc1cc(C)c2c(=O)c3c(oc2c1)C(=O)c1c(O)c(OC)cc(O)c1C3=O | 1.04% (active)
O=C(CS)OCC(COC(=O)CS)(COC(=O)CS)COC(=O)CS | 75.2%
